TLR9-MyD88 inh: inhibitors of human TLR9-MyD88 binding. Q9NR96+Q99836. CHO BLA complementation TLR9-MyD88, CCF4 FRET ratio. inhibition, % at 4.98 µM. 0.21% of 340,000 active. AID 504734;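 active means inhibition above the mean over all tested compounds plus 3 SD, cut at about 21% in these data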;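 further: 0% = DMSO only wells and 100% = clavulanate BLA inhibitor control wells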
Exocytosis inh: blocks lytic granule exocytosis | 0.66% of 360,000 active | inhibition, % at 10 µM | TALL-104 LAMP-1 surface exposure, flow cytometry; cells stimulated with thapsigargin and PMA;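 active means inhibition above about 55%, limit read from the data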
PRMT1 inh: blocks human protein arginine methyltransferase 1; Q99873; recombinant PRMT1, activity-based probe fluorescence polarization; inhibition, % at 2.79 µM; 1.3% of 370,000 active; AID 652257;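 active means inhibition above about 21% made by adding two undisclosed values, limit read from the data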
TLR4 MyD88 comp: blocks binding of human TLR4 to MyD88; O00206+Q99836; HeLa CL3-4 TLR4/MyD88 BLA complementation, FRET ratio; inhibition, % at 8.4 µM; 0.18% of 200,000 active; AID 861; in the data active means inhibition above about 25%;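 further: 0% = vehicle and 100% = reference inhibitor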
NOD2 RIPK2 PPI: NOD2-RIPK2 protein interaction inhibition. CHO BLA complementation NOD2-RIPK2, CCF4 ratio. inhibition, % at 4.98 µM. 0.38% of 360,000 active; in the data active means inhibition above about 21%;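 further: 0% = vehicle only and 100% = reference blocker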
Target sequence (O43353 whole entry, looked up): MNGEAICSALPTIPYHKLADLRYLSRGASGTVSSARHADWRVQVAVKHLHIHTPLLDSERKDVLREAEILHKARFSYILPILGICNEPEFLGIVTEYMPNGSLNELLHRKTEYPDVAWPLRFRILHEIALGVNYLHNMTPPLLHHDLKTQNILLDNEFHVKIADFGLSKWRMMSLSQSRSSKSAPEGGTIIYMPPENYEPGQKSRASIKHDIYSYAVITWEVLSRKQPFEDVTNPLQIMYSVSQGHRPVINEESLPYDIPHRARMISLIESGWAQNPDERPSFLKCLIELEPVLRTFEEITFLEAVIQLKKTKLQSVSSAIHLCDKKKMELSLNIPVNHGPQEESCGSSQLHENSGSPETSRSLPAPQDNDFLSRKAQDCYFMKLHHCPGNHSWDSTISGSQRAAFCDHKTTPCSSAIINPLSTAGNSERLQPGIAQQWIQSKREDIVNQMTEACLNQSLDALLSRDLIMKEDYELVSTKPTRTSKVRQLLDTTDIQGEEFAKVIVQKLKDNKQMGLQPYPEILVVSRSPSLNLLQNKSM
ABHD5-PLIN5 inh: inhibitors of human ABHD5-perilipin-5 interaction. Split G. princeps luciferase complementation, luminescence, 4 h. inhibition, % at 4 µM. 0.78% of 360,000 active. AID 602281;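 active means inhibition above the mean inhibition across every tested compound plus 3 SD, cut at about 22% in these data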;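 further: 0% = DMSO only wells and the 100% control is not disclosed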
PRMT1 inh conf: PRMT1 (human) inhibition, FP confirmation; shares compounds with PRMT1 inh; recombinant His-PRMT1, activity-based probe fluorescence polarization; inhibition, % at 2.79 µM; 42% of 3,300 active;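 active means mean inhibition across replicates above the hit cutoff derived for the earlier primary screen, cut at about 22% in these data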
Active calls of the source: *; nt = not tested or not shown. In the library only some 2.6% were active in any assay of this set; here they are far more common.

SMILES	TLR9-MyD88 inh	Exocytosis inh	PRMT1 inh	TLR4 MyD88 comp	NOD2 RIPK2 PPI	ABHD5-PLIN5 inh	PRMT1 inh conf
Cc1ccc(C)c(OCCCNCc2ccccc2)c1	-4	22	-3	nt	5	8	nt
NS(=O)(=O)c1ccc(N/N=C/c2ccc(O)c(O)c2O)c([N+](=O)[O-])c1	0	3	46*	nt	3	2	79*
Clc1ccc(/C=C/c2nc3ccccc3[nH]2)cc1	2	2	2	3	5	-1	nt
CCN=C(NCC)SC1CC(=O)N(c2ccc(OC)cc2)C1=O (stereo not given)	4	3	2	0	0	-1	nt
COC(=O)c1sc(NC(=O)c2cc(-c3ccccc3)nc3ccccc23)c(C#N)c1C	-14	-2	37*	2	7	-16	63*
O=C(CCCc1nc2ccccc2s1)Nc1nccs1	-3	-2	41*	4	1	0	14
COc1cc2cc(CN(Cc3nnnn3Cc3ccco3)C3CCCCC3)c(=O)[nH]c2cc1OC	6	1	29*	-6	0	2	10
O=C1CC(N2CCN(c3ccccn3)CC2)C(=O)N1c1ccc(F)cc1 (stereo not given)	nt	0	2	-13	-3	0	nt
Cn1cnnc1SCc1ccc(-c2ccc(Br)cc2)o1	3	17	30*	1	3	4	3
CN(C)CCCN(C(=O)COc1ccccc1)c1nc2ccc(F)cc2s1	5	0	7	3	8	6	nt
CC(=O)Nc1ccc(SCC(=O)N(CCC#N)c2ccc(C)cc2)cc1	0	4	39*	5	1	0	16
Cc1cccc(CN2CCc3c([nH]c4ccccc34)C2)c1	2	15	-4	nt	4	-2	nt
Cc1ccccc1CN1CCCCC(NC(=O)c2ccccc2C(F)(F)F)C1=O (stereo not given)	nt	nt	0	nt	nt	nt	nt
Cc1ccc(-c2nc3cnccn3c2Nc2ccc3c(c2)OCO3)o1	2	2	26*	2	-6	18	2
O=C(O)c1cc(O)c2c(c1)[C@@H]([C@H]1c3cc(C(=O)O)cc(O)c3C(=O)c3c(O[C@@H]4O[C@H](CO)[C@@H](O)[C@H](O)[C@H]4O)cccc31)c1cccc(OC3O[C@H](CO)[C@@H](O)[C@H](O)[C@H]3O)c1C2=O (stereo not given in full)	-5	3	32*	nt	-8	-3	13
COc1ccccc1CNS(=O)(=O)CCNC(=O)c1ccccc1	-8	0	-1	nt	-7	2	nt
COc1ccc(CCNC2CC(=O)N(CCc3ccc(OC)c(OC)c3)C2=O)cc1 (stereo not given)	5	-2	78*	9	-5	8	2
CNC(=O)/C=C1\NC(C)(C)Cc2ccccc21	6	0	41*	-2	9	1	55*
Nc1ccc(-c2nc3ncccc3o2)cc1	1	-1	-2	nt	-15	1	nt
O=C(Nc1sc2c(c1-c1nc3ccccc3s1)CCNC2)C(F)(F)F	nt	nt	41*	nt	nt	nt	10
Cc1cc(C)cc(-n2c3nc4ccccc4nc3c3c(=O)n(Cc4ccco4)cnc32)c1	-5	-5	52*	13	6	60*	18
COc1ccccc1N1CC(C)(C)C(=O)N(C(=O)c2ccc(Cl)cc2)C1=S	-7	13	1	nt	3	-3	nt
CC(C)Sc1nc(SCC(=O)NCc2ccco2)c2c3c(sc2n1)COC(C)(C)C3	9	5	31*	17	6	-2	10
O=C1c2ccccc2COc2ccc(O)cc21	-3	19	9	-1	-4	-4	nt
O=C1CC(N2CCC(C(=O)N3CCCCC3)CC2)C(=O)N1 (stereo not given)	-10	0	62*	3	2	2	7
SMILES	TLR9-MyD88 inh	Exocytosis inh	PRMT1 inh	TLR4 MyD88 comp	NOD2 RIPK2 PPI	ABHD5-PLIN5 inh	PRMT1 inh conf
O=C(CSc1nnc(-c2cccnc2)n1-c1ccc(Cl)cc1)Nc1cccc2ccccc12	nt	nt	-1	nt	nt	nt	nt
CCN=C1NC(c2cccc(Cl)c2)C(C(=O)OC)=C(C)N1Cc1ccccc1C(F)(F)F (stereo not given)	nt	nt	-1	nt	nt	nt	nt
COc1ccc(C)cc1Nc1n[n+](-c2ccccc2)c(-c2c(OC)ccc3ccccc23)s1	-2	4	2	nt	4	17	nt
Cc1ccc(-n2c(SCc3cccc(F)c3)nnc2-c2cccc(C)c2)cc1	nt	nt	6	nt	nt	nt	nt
O=C(CN1C(=O)C2CC=CCC2C1=O)Nc1ccc(Br)cc1 (stereo not given)	4	-11	3	nt	3	-1	nt
O=c1oc2c(-c3cccc(F)c3)cc(O)cc2s1	0	-3	36*	-8	2	-17	10
CCCOc1ccc(N2C(=O)CC(NCCc3ccc(S(N)(=O)=O)cc3)C2=O)cc1 (stereo not given)	3	7	51*	6	0	12	-2
CCC(=O)Nc1ncc2c(n1)CC(c1ccco1)CC2=O (stereo not given)	-4	4	41*	-5	4	8	8
Nc1ncnc(Sc2ncccn2)c1[N+](=O)[O-]	-4	3	53*	-5	1	14	16
CC(=O)OCC(COC(C)=O)(CN1C(=O)c2ccccc2C1=O)CN1C(=O)c2ccccc2C1=O	nt	nt	-4	nt	nt	nt	nt
CCCn1c(N)c(N2CCCCC2)c(=O)n(CC(=O)Nc2ccccc2C(F)(F)F)c1=O	8	-1	0	nt	-3	-1	nt
CC(C)c1ccc(/C=N/n2c(COc3ccccc3)n[nH]c2=S)cc1	-1	-4	31*	nt	2	-6	21
COc1cccc(/C=C/C(=O)OCC(=O)Nc2ccc3c(c2)OCCO3)c1	-4	-4	1	nt	1	10	nt
CCCCCCC(=O)N(O)C1CC(=O)N(Cc2ccccc2)C1=O (stereo not given)	-3	-2	-3	-6	-3	-3	nt
CCOC(=O)C1=C(O)/C(=C\c2ccc(CNC(=O)C(=O)Nc3ccccc3)o2)N=C1C	-14	8	34*	10	-8	8	23*
N#Cc1ccsc1NC(=O)CSc1nncs1	-5	-5	26*	nt	6	-7	24*
Brc1ccc2nc(-c3ccc(CN4CCC(c5nc6ccccc6[nH]5)CC4)cc3)c(-c3ccccc3)nc2c1	nt	nt	-2	nt	nt	nt	nt
O=C(NC(=S)NC1CCSC1=O)c1ccccc1Cl (stereo not given)	10	-1	26*	1	-6	-2	1
